esBAF inh: SWI/SNF esBAF complex inhibition. mouse ES cells, Bmi1-luciferase knock-in reporter, 24 h; 100% = twice the neutral-well signal. reporter increase, % at 12.5 µM. 350,000 compounds, 2% hits; in the data active = activation above about 40%;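 also: a rise in the Bmi1 reporter signal indicates esBAF inhibition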
Wnt act: activates Wnt/beta-catenin signaling in a reporter cell assay. activation, % at 9.35 µM. activator, plate reader. AID 743398. 300,000 compounds, 1.2% hits; in the data active = activation above about 30%, passing the limit was not always enough
PHOSPHO1 inh: PHOSPHO1 (human) inhibition | Q8TCT1 | AID 1565 | inhibition, % at 13.3 µM | recombinant PHOSPHO1, absorbance phosphatase assay | 290,000 compounds, 1.1% hits; in the data active = inhibition above about 60%
Target sequence (Q8TCT1 whole entry, looked up): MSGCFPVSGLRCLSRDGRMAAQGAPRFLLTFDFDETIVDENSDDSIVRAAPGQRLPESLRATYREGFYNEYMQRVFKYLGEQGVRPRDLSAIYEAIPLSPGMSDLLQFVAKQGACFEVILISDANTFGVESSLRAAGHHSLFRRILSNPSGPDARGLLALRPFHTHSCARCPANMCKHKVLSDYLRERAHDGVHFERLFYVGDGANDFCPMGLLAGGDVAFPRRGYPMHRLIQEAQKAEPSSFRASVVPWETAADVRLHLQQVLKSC
APOBEC3A inh: blocks human APOBEC3A ssDNA deamination; P31941; recombinant A3A, FAM/TAMRA ssDNA deamination fluorescence; inhibition, % at 20 µM; 330,000 compounds, 0.41% hits; AID 493011;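 active = at least 40% inhibition at 20 µM here, with at most 30% in a related deaminase screen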
APOBEC3G inh: blocks human APOBEC3G single-stranded DNA deamination. AID 493012. inhibition, % at 20 µM. recombinant A3G, ssDNA deamination FAM/TAMRA fluorescence. Q9HC16. 330,000 compounds, 0.28% hits;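 active = inhibition of at least 40% at 20 µM, with no more than 30% in the related APOBEC3A deaminase screen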
Target sequence (Q9HC16 whole entry, looked up): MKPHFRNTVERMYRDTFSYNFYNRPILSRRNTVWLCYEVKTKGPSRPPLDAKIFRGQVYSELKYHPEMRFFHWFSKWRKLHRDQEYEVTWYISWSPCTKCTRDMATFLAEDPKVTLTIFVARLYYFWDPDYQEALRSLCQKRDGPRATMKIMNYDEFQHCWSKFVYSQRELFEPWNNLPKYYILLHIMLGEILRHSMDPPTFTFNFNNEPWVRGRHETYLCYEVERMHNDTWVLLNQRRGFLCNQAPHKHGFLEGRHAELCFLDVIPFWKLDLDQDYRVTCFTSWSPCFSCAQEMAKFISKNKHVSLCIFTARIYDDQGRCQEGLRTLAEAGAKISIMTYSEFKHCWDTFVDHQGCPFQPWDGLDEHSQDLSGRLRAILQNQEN
MITF act: activators of MITF-driven TRPM1 promoter activity in SK-MEL-5 cells; AID 588334; SK-MEL-5 TRPM1-promoter luciferase, 24 h; % of positive control, neutral wells = 0; activation, % at 12.5 µM; 300,000 compounds, 0.75% hits;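 active = mean activation of at least 80% with every replicate also reaching 80%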
APOBEC3G confirm: confirmation of human APOBEC3G DNA deaminase inhibitors. shares compounds with APOBEC3G inh. recombinant A3G ssDNA deaminase, UDG/FAM-TAMRA fluorescence. inhibition, % at 20 µM. 890 compounds, 72% hits. AID 493152;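 active = inhibition reaching a set limit in any replicate at 20 µM, the limit being 80% of the first screen's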
UDG A3G counter: E. coli UDG inhibition in APOBEC3G counter-screen; inhibition, % at 20 µM; shares compounds with APOBEC3G inh; UDG counterscreen, FAM/TAMRA oligo fluorescence; 710 tested, under 10 active;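 active = compounds giving 40% or more inhibition at 20 µM in any one of the three replicates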;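 also: inhibitors lower the FAM signal released by uracil excision and alkaline cleavage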
A number is an active result; . = inactive; ? = inconclusive; / = not tested or not shown; + = active, no number. In the library only some 3.6% were active in any assay of this set; here they are far more common.

SMILES	esBAF inh	Wnt act	PHOSPHO1 inh	APOBEC3A inh	APOBEC3G inh	MITF act	APOBEC3G confirm	UDG A3G counter
COCCCNC(=S)NNC(=S)Nc1ccc(F)cc1F	.	/	83	.	55	.	86	.
CCOC(=O)C1=C(C)N(c2ccc(C)cc2)C(=O)/C1=C\c1ccc(O)c(OC)c1	.	.	.	.	77	.	.	/
FC(F)Oc1ccc(/C=N/n2c(Cc3ccc(Br)cc3)n[nH]c2=S)cc1	.	.	.	.	48	/	42	.
Cc1ccc(NNC(=O)c2c(C)noc2C)cc1Cl	.	.	.	.	.	/	/	/
C[C@@H]1CN([C@H](C)CO)C(=O)Cc2cc(N(C)C)ccc2O[C@@H]1CN(C)Cc1ccc(Cl)c(Cl)c1	.	/	/	/	/	/	/	/
CCN(CC)C(=O)CSc1nc2c(sc(=S)n2-c2ccccc2)c(=O)n1-c1ccc(OC)cc1OC	.	.	.	.	53	.	56	.
CC(C)(C)c1ccc(/C=C(\c2nc3ccccc3[nH]2)S(=O)(=O)c2ccccc2)cc1	.	/	/	.	.	.	/	/
COc1ccc(CN(C)C[C@H]2Oc3ccc(NC(=O)C4CC4)cc3CC(=O)N([C@@H](C)CO)C[C@H]2C)cc1	.	/	/	/	/	/	/	/
CO[C@H]1CN(C)C(=O)c2ccc(NC(=O)c3cnccn3)cc2OC[C@@H](C)N(C)C[C@@H]1C	.	/	/	/	/	/	/	/
O=C1C2C3C=CC(CO)(O3)C2C(=O)N1c1ccccc1-c1ccccc1 (stereo not drawn)	.	/	.	.	60	.	69	.
Cc1noc(C)c1S(=O)(=O)Nc1ccc2c(c1)C(=O)N([C@@H](C)CO)C[C@@H](C)[C@@H](CN(C)S(=O)(=O)c1cccs1)OCCCC[C@@H](C)O2	.	/	/	/	/	/	/	/
COc1ccccc1NS(=O)(=O)c1cc(NC(=O)c2cc[n+]([O-])cc2)ccc1N1CCCC1	/	.	.	.	44	.	34	.
CC(C)Cn1c(-c2ccc(F)cc2)n[nH]c1=S	.	.	.	.	41	.	82	.
CCOC(=O)c1sc(N/N=C/c2ccccc2)nc1C	/	/	.	.	53	.	64	.
CC(C)Cn1c(-c2ccco2)n[nH]c1=S	.	/	80	.	46	.	.	/
O=S(=O)(c1ccc(Nc2ccc3c(c2)OCO3)nc1)N1CCOCC1	.	.	.	.	43.7	.	.	/
Cc1ccc(C)n1-c1nc(=S)[nH][nH]1	.	/	102	.	59	.	74	.
CCNC(=S)NNC(=O)c1cc(-c2cccc(OCC)c2)nc2ccccc12	.	/	.	.	.	.	/	/
O=C(Nc1nc2c(s1)CCCC2)c1ccc(Br)o1	.	/	.	.	.	.	/	/
Cc1nc2c(=O)[nH]c(=S)n(C)c2nc1C	/	.	.	.	52.3	.	.	.
Cc1cc(-c2n[nH]c(=S)n2/N=C/c2ccccc2[N+](=O)[O-])n[nH]1	/	/	.	.	60.8	.	82.5	.
C/C(=N\Nc1cccc2cccnc12)c1ccc(N)cc1	63.7	.	.	.	58.0	.	.	/
O=C(CN1CCOCC1)N[C@@H]1CC[C@@H](CCNC(=O)C2CCCC2)O[C@H]1CO	.	/	/	/	/	/	/	/
O=[N+]([O-])c1ccc2c(c1)[nH]c(=S)n2-c1ccccc1	/	.	.	.	41.0	.	54.2	.
COc1cccc(/C=N/n2c(-c3cc(C)[nH]n3)n[nH]c2=S)c1O	.	.	.	.	52.7	.	84.8	.
SMILES	esBAF inh	Wnt act	PHOSPHO1 inh	APOBEC3A inh	APOBEC3G inh	MITF act	APOBEC3G confirm	UDG A3G counter
C/C=C(\C)C(=O)Nc1cccc(C2=NOC3(C2)C[C@@H](C(N)=O)N(C(=O)/C(C)=C/C)C3)c1 (stereo partly drawn)	.	.	.	.	.	.	/	/
CC(=O)N1[C@@H]2c3ccc(-c4ccccc4F)c(=O)n3C[C@@H]2[C@@H](CO)[C@@H]1C(=O)NCC1CC1	.	/	/	/	/	/	/	/
Cc1cc(C)c2c(=O)n(CC(=O)Nc3ccc(Cl)cc3)sc2n1	/	.	.	.	82	.	93	.
Cc1noc(C)c1S(=O)(=O)Nc1ccc2c(c1)C(=O)N([C@H](C)CO)C[C@H](C)[C@@H](CN(C)Cc1ccccc1)OCCCC[C@H](C)O2	.	/	/	/	/	/	/	/
O=S(=O)(Cc1ccccc1)N=Nc1c(O)[nH]c2ccc(Br)cc12	.	/	65	.	51	.	68	.
O=C(CCCSc1ccc(Cl)cc1)Nc1cc(S(=O)(=O)N2CCOCC2)ccc1O	.	.	/	.	51	.	73	.
Cc1ccc(NC(=O)Cn2sc3nc(C)cc(C)c3c2=O)c(Cl)c1	/	.	.	.	72	.	92	.
C[C@@H]1CN([C@H](C)CO)C(=O)c2cccc(NC(=O)Nc3ccccc3)c2O[C@H]1CN(C)C	.	/	/	/	/	/	/	/
C=C(C)C(=O)Nc1cccc(C2=NOC3(C2)C[C@@H](C(N)=O)N(C(=O)/C(C)=C/C)C3)c1 (stereo partly drawn)	.	.	.	.	86	.	95	/
S=c1[nH]nc(Cc2cccs2)n1-c1ccccc1	.	.	.	.	57	.	59	.
C[C@@H]1CCCCO[C@@H](CN(C)Cc2ccccc2)[C@@H](C)CN([C@@H](C)CO)C(=O)c2cc(NC(=O)Cc3ccccc3)ccc2O1	.	/	/	/	/	/	/	/
CC(=O)N/C(=C/c1ccccc1)C(=O)NC(Cc1ccccc1)C(=O)O (stereo not drawn)	/	.	.	.	42.6	.	.	/
C/C(CC(=O)Nc1ccc(N(C)C)cc1)=N\NC(=O)c1ccccc1O	?	.	.	.	.	.	/	/
CC(=O)N[C@@H]1CC[C@H](CC(=O)NCc2ccc(Cl)cc2)O[C@H]1CO	.	/	/	/	/	/	/	/
Cc1cc(C)c2c(N)c(C(=O)Nc3ccccc3Cl)sc2n1	/	.	/	.	.	/	/	/
COc1cccc(S(=O)(=O)N[C@@H]2CC[C@H](CC(=O)NCc3ccccc3)O[C@H]2CO)c1	.	/	/	/	/	/	/	/
COc1ccc(CNC(=O)c2cc3ccccc3o2)cc1OC	.	.	.	.	71	.	.	.
C=C(C)C(=O)Nc1cccc(C2=NOC3(C2)C[C@@H](C(N)=O)N(C(=O)CC(c2ccccc2)c2ccccc2)C3)c1 (stereo partly drawn)	.	.	.	.	70	.	71	.
O=C(O)c1cccc(-n2sc3ccccc3c2=O)c1	.	.	/	.	83	.	91	.
CC=Cc1ccc2n(c1=O)C[C@H]1[C@H](CO)[C@@H](C(=O)NCC)[C@@H]2N1C(=O)c1ccc(F)cc1 (mixture of isomers)	.	/	/	/	/	/	/	/
Cc1cc(C)c2[nH]c(=S)cc(C)c2c1	.	.	104	.	73	.	+	.
C=C(C)C(=O)Nc1cccc(C2=NOC3(C2)C[C@@H](C(N)=O)N(C(=O)/C=C/C=C/C)C3)c1 (stereo partly drawn)	.	.	.	.	89	.	93	.
N#CCC(=O)N/N=C/c1cn(Cc2cccc3ccccc23)c2ccccc12	.	.	.	.	.	/	/	/
COCCn1nnnc1C(c1cccs1)N1CCN(c2nc3ccccc3s2)CC1 (stereo not drawn)	.	.	.	.	56.5	.	.	/
